Experimental data: PubChem BioAssay (NCATS)
Inconclusive results are not listed. Entries that show only a call come without a potency. Activity calls are given as the source filed them. Calls come from the whole dose curve; as a rule, active = well fitted inhibition curve with a large enough effect; inconclusive = small, poorly fitted or top-dose-only effect; inactive = flat fitted curve, though single readings scatter.

How the values were obtained:
Experiment in all cases: qHTS profiling for inhibitors of Plasmodium falciparum proliferation (AID 504749); note: nearly all actives have a fitted effect of over 60% in size
Settings in all cases: P. falciparum in erythrocytes, SYBR Green DNA, 72 h; series mostly up to 28.7 µM
CP238 = tested on: CP238
How it was run: (§1)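 P. falciparum-infected erythrocytes (0.3% parasitemia, 2.5% hematocrit final) were exposed to compounds for 72 h at 37 C in 5% CO2, then lysed with SYBR Green buffer overnight at room temperature; parasite DNA fluorescence was normalized to artemisinin and DMSO controls.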

CP247 = tested on: CP247
How it was run: as §1

CP250 = tested on: CP250
How it was run: as §1

CP252 = tested on: CP252
How it was run: as §1

CP256 = tested on: CP256
How it was run: as §1

CP260 = tested on: CP260
How it was run: as §1

CP262 = tested on: CP262
How it was run: as §1

CP265 = tested on: CP265
How it was run: as §1

CP266 = tested on: CP266
How it was run: as §1

CP268 = tested on: CP268
How it was run: as §1
Potency is the fitted concentration of half-maximal effect.

In the case of CC(C[N+](C)(C)C)OC(N)=O (centres undefined), the Potency (CP238) was “inactive”, the Potency (CP247) was “inactive” and the Potency (CP250) was “inactive”. The Potency (CP252) was “inactive”, the Potency (CP256) was “inactive” and the Potency (CP260) was “inactive”. The Potency (CP262) was “inactive”, the Potency (CP265) was “inactive” and the outcome (CP266) was “inactive”. The Potency (CP268) was “inactive”.
Cc1ccc(N(CC2=NCCN2)c2cccc(O)c2)cc1 was tested, and the Potency (CP238) was “inactive”, the Potency (CP247) was “inactive” and the Potency (CP250) was “inactive”. The Potency (CP252) was “inactive”, the Potency (CP256) was “inactive” and the Potency (CP260) was “inactive”. For the same molecule, the Potency (CP262) was “inactive”, the Potency (CP265) was “inactive” and the outcome (CP266) was “inactive”. For the same molecule, the Potency (CP268) was “inactive”.
In the case of CC(c1cc2ccccc2s1)N(O)C(N)=O (centres undefined), the Potency (CP238) was “inactive”, the Potency (CP247) was “inactive” and the Potency (CP250) was “inactive”. The Potency (CP252) was “inactive”, the Potency (CP256) was “inactive” and the Potency (CP260) was “inactive”. The Potency (CP262) was “inactive”, the Potency (CP265) was “inactive” and the outcome (CP266) was “inactive”. The Potency (CP268) was “inactive”.
In the case of NCCCC(N)(C(=O)O)C(F)F (centres undefined), the Potency (CP238) was “inactive”, the Potency (CP247) was “inactive” and the Potency (CP250) was “inactive”. The Potency (CP252) was “inactive”, the Potency (CP256) was “inactive” and the Potency (CP260) was “inactive”. For the same molecule, the Potency (CP262) was “inactive”, the Potency (CP265) was “inactive” and the outcome (CP266) was “inactive”. The Potency (CP268) was “inactive”.
In the case of NC(=O)c1cnccn1, the Potency (CP238) was “inactive”, the Potency (CP247) was “inactive” and the Potency (CP250) was “inactive”. The Potency (CP252) was “inactive”, the Potency (CP256) was “inactive” and the Potency (CP260) was “inactive”. The Potency (CP262) was “inactive”, the Potency (CP265) was “inactive” and the outcome (CP266) was “inactive”. For the same molecule, the Potency (CP268) was “inactive”.
With O=C1CCC(N2C(=O)c3ccccc3C2=O)C(=O)N1 (centres undefined) the Potency (CP238) was “inactive”, the Potency (CP247) was “inactive” and the Potency (CP250) was “inactive”. For the same molecule, the Potency (CP252) was “inactive”, the Potency (CP256) was “inactive” and the Potency (CP260) was “inactive”. For the same molecule, the Potency (CP262) was “inactive”, the Potency (CP265) was “inactive” and the outcome (CP266) was “inactive”. For the same molecule, the Potency (CP268) was “inactive”.
For Cc1cn[nH]c1, the Potency (CP238) was “inactive”, the Potency (CP247) was “inactive” and the Potency (CP250) was “inactive”. The Potency (CP252) was “inactive”, the Potency (CP256) was “inactive” and the Potency (CP260) was “inactive”. The Potency (CP262) was “inactive”, the Potency (CP265) was “inactive” and the outcome (CP266) was “inactive”. For the same molecule, the Potency (CP268) was “inactive”.
For CCCc1nn(C)c2c(=O)[nH]c(-c3cc(S(=O)(=O)N4CCN(C)CC4)ccc3OCC)nc12, the Potency (CP238) was “inactive”, the Potency (CP247) was “inactive” and the Potency (CP250) was “inactive”. For the same molecule, the Potency (CP252) was “inactive”, the Potency (CP256) was “inactive” and the Potency (CP260) was “inactive”. The Potency (CP262) was “inactive”, the Potency (CP265) was “inactive” and the outcome (CP266) was “inactive”. For the same molecule, the Potency (CP268) was “inactive”.
In the case of NC[C@H](O)c1ccc(O)c(O)c1, the Potency (CP238) was “inactive”, the Potency (CP247) was “inactive” and the Potency (CP250) was “inactive”. For the same molecule, the Potency (CP252) was “inactive”, the Potency (CP256) was “inactive” and the Potency (CP260) was “inactive”. For the same molecule, the Potency (CP262) was “inactive”, the Potency (CP265) was “inactive” and the outcome (CP266) was “inactive”. The Potency (CP268) was “inactive”.
In the case of NS(=O)(=O)c1cc2c(cc1Cl)NC=NS2(=O)=O, the Potency (CP238) was “inactive”, the Potency (CP247) was “inactive” and the Potency (CP250) was “inactive”. For the same molecule, the Potency (CP252) was “inactive”, the Potency (CP256) was “inactive” and the Potency (CP260) was “inactive”. The Potency (CP262) was “inactive”, the Potency (CP265) was “inactive” and the outcome (CP266) was “inactive”. For the same molecule, the Potency (CP268) was “inactive”.
With CC(=O)Oc1ccccc1C(=O)O the Potency (CP238) was “inactive”, the Potency (CP247) was “inactive” and the Potency (CP250) was “inactive”. For the same molecule, the Potency (CP252) was “inactive”, the Potency (CP256) was “inactive” and the Potency (CP260) was “inactive”. The Potency (CP262) was “inactive”, the Potency (CP265) was “inactive” and the outcome (CP266) was “inactive”. For the same molecule, the Potency (CP268) was “inactive”.
For Oc1ccc(C2CNCCc3c2cc(O)c(O)c3Cl)cc1 (centres undefined), the Potency (CP238) was “inactive”, the Potency (CP247) was “inactive” and the Potency (CP250) was “inactive”. The Potency (CP252) was “inactive”, the Potency (CP256) was “inactive” and the Potency (CP260) was “inactive”. For the same molecule, the Potency (CP262) was “inactive”, the Potency (CP265) was “inactive” and the outcome (CP266) was “inactive”. For the same molecule, the Potency (CP268) was “inactive”.
With Cc1[nH]c(=O)c(C#N)cc1-c1ccc2nccn2c1 the Potency (CP238) was “inactive”, the Potency (CP247) was “inactive” and the Potency (CP250) was “inactive”. For the same molecule, the Potency (CP252) was “inactive”, the Potency (CP256) was “inactive” and the Potency (CP260) was “inactive”. The Potency (CP262) was “inactive”, the Potency (CP265) was “inactive” and the outcome (CP266) was “inactive”. The Potency (CP268) was “inactive”.
Nc1nc2ccc(OC(F)(F)F)cc2s1 was tested, and the Potency (CP238) was “inactive”, the Potency (CP247) was “inactive” and the Potency (CP250) was “inactive”. For the same molecule, the Potency (CP252) was “inactive”, the Potency (CP256) was “inactive” and the Potency (CP260) was “inactive”. The Potency (CP262) was “inactive”, the Potency (CP265) was “inactive” and the outcome (CP266) was “inactive”. For the same molecule, the Potency (CP268) was “inactive”.
For O=c1[nH]cnc2[nH]ncc12, the Potency (CP238) was “inactive”, the Potency (CP247) was “inactive” and the Potency (CP250) was “inactive”. For the same molecule, the Potency (CP252) was “inactive”, the Potency (CP256) was “inactive” and the Potency (CP260) was “inactive”. The Potency (CP262) was “inactive”, the Potency (CP265) was “inactive” and the outcome (CP266) was “inactive”. The Potency (CP268) was “inactive”.
In the case of Clc1cccc(Cl)c1NC1=NCCN1, the Potency (CP238) was “inactive”, the Potency (CP247) was “inactive” and the Potency (CP250) was “inactive”. For the same molecule, the Potency (CP252) was “inactive”, the Potency (CP256) was “inactive” and the Potency (CP260) was “inactive”. The Potency (CP262) was “inactive”, the Potency (CP265) was “inactive” and the outcome (CP266) was “inactive”. The Potency (CP268) was “inactive”.
With CC(C)C[C@H](NC(=O)[C@@H](O)[C@H](N)Cc1ccccc1)C(=O)O the Potency (CP238) was 12.6 µM (active), the Potency (CP247) was 6.31 µM (active) and the Potency (CP250) was 10 µM (active). For the same molecule, the Potency (CP252) was 6.31 µM (active), the Potency (CP256) was 5.62 µM (active) and the Potency (CP260) was 4.47 µM (active). The Potency (CP262) was “inactive”, the Potency (CP265) was 11.2 µM (active) and the Potency (CP268) was 13.5 µM (active).
With CNC[C@H](O)c1cccc(O)c1 the Potency (CP238) was “inactive”, the Potency (CP247) was “inactive” and the Potency (CP250) was “inactive”. For the same molecule, the Potency (CP252) was “inactive”, the Potency (CP256) was “inactive” and the Potency (CP260) was “inactive”. For the same molecule, the Potency (CP262) was “inactive”, the Potency (CP265) was “inactive” and the outcome (CP266) was “inactive”. For the same molecule, the Potency (CP268) was “inactive”.
With N#Cc1ccc(C(c2ccc(C#N)cc2)n2cncn2)cc1 the Potency (CP238) was “inactive”, the Potency (CP247) was “inactive” and the Potency (CP250) was “inactive”. For the same molecule, the Potency (CP252) was “inactive”, the Potency (CP256) was “inactive” and the Potency (CP260) was “inactive”. For the same molecule, the Potency (CP262) was “inactive”, the Potency (CP265) was “inactive” and the outcome (CP266) was “inactive”. For the same molecule, the Potency (CP268) was “inactive”.
